Assay results reported in the supplement of paper PMC10849652.
Targets with a hit are over-represented here; the source holds about 7,900 in all. About 0.6% of all pairs of compound and target were hits.

compound: O=C1NC(=O)C(c2cnc3ccccn23)=C1c1cn2c3c(cc(F)cc13)CN(C(=O)N1CCCCC1)CC2; experiment: log2 fold change, soluble protein after heating vs DMSO (PISA); higher = thermal stabilisation; K562 cells, 10 uM, 30 min; active = over 0.2 and 3.5 SD of the protein, either way, in both replicates (recomputed)
How it was run: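 For each measurement, 10 μM compound was applied for 30 min to K562 cells at 2×10^6 cells/mL. Aliquots were heated for 3 min across 48°C-58°C, pooled, and extracted in PBS with 0.5% NP-40 at 4°C; the supernatant after 21,000xg for 90 min was soluble protein. This was quantified by TMTpro 16plex LC-MS/MS with channel sums equalised, and thermal stability was reported relative to control samples from duplicates, on a log2 fold-change scale.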

UniProt Q16644, sequence (Q16644 whole entry, looked up): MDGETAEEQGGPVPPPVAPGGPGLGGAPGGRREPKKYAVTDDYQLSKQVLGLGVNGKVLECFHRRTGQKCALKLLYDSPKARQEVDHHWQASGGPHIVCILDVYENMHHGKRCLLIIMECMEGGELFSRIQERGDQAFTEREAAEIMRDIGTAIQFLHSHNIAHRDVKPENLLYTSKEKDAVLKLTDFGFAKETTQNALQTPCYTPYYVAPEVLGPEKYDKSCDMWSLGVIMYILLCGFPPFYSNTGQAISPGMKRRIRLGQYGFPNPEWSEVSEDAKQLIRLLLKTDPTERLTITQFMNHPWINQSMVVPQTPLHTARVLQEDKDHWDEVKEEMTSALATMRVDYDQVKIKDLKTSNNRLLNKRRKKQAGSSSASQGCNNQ
UniProt P43362, sequence (P43362 whole entry, looked up): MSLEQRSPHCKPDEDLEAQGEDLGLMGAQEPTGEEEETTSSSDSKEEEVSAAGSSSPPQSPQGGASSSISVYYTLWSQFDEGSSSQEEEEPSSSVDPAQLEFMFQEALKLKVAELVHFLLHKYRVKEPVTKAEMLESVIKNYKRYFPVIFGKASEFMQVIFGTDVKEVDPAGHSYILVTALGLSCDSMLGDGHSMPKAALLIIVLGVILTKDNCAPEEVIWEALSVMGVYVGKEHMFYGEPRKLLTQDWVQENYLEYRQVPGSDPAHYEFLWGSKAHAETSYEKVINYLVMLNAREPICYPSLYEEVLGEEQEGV
UniProt O43318, sequence (O43318 whole entry, looked up): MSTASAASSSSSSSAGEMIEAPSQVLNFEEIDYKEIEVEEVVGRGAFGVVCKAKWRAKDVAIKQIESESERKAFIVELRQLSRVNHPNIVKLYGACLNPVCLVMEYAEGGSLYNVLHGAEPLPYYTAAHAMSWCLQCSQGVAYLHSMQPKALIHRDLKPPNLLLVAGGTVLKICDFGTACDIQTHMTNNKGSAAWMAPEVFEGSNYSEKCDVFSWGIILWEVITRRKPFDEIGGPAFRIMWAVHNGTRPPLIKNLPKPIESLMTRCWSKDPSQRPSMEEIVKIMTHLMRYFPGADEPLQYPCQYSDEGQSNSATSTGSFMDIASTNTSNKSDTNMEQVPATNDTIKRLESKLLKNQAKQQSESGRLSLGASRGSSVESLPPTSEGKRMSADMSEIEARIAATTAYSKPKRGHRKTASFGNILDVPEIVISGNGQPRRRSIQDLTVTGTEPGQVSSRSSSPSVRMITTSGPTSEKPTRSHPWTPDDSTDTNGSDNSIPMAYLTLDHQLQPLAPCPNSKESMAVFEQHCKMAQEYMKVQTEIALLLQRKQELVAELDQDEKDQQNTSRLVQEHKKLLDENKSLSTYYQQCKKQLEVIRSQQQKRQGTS
UniProt Q9Y383, sequence (Q9Y383 whole entry, looked up): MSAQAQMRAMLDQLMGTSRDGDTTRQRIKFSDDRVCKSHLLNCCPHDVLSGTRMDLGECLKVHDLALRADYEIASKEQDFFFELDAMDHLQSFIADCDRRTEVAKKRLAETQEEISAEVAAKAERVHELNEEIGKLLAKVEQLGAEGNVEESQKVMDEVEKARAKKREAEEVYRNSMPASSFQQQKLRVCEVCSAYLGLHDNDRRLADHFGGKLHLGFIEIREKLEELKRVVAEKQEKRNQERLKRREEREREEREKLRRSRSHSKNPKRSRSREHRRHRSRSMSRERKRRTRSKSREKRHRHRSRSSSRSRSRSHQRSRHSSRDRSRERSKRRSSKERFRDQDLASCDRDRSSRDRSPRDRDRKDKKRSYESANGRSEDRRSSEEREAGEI
UniProt Q9UHB6, sequence (Q9UHB6 whole entry, looked up): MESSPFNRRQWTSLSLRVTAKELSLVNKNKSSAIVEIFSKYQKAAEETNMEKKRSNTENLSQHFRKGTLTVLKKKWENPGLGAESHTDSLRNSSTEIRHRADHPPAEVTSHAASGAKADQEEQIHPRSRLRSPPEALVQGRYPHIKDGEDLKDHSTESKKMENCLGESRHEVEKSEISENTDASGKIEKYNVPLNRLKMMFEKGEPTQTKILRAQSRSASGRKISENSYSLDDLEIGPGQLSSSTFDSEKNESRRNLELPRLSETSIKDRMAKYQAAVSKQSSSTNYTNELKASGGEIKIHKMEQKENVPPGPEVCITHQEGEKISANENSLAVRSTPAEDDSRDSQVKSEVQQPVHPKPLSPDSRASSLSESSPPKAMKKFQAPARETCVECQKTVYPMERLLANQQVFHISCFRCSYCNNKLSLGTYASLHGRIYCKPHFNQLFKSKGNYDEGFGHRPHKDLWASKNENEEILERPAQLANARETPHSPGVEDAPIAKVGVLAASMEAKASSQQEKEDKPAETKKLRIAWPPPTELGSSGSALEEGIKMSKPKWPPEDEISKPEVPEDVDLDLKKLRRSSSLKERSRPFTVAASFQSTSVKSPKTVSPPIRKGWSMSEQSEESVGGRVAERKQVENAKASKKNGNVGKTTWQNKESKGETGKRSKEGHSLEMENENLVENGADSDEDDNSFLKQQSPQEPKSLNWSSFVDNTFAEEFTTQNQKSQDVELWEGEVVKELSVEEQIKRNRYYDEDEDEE
UniProt P48449, sequence (P48449 whole entry, looked up): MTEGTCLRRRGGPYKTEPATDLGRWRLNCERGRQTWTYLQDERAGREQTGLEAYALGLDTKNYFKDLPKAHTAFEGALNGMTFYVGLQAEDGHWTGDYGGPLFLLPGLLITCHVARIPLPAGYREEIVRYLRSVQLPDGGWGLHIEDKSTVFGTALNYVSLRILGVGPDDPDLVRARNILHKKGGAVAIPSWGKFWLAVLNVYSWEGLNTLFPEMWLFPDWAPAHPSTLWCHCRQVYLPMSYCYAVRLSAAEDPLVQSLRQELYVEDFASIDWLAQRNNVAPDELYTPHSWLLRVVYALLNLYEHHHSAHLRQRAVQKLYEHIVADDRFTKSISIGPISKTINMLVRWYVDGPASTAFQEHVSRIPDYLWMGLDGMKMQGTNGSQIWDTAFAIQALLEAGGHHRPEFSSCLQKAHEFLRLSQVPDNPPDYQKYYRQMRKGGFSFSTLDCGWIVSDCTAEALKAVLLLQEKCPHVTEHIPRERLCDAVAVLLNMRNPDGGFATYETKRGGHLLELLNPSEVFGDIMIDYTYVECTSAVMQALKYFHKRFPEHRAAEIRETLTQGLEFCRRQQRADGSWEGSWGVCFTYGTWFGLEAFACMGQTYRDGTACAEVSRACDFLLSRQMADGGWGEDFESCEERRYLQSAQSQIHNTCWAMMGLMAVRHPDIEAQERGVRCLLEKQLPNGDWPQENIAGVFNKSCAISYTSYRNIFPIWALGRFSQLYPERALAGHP
UniProt Q7Z4S6, sequence (Q7Z4S6 whole entry, looked up): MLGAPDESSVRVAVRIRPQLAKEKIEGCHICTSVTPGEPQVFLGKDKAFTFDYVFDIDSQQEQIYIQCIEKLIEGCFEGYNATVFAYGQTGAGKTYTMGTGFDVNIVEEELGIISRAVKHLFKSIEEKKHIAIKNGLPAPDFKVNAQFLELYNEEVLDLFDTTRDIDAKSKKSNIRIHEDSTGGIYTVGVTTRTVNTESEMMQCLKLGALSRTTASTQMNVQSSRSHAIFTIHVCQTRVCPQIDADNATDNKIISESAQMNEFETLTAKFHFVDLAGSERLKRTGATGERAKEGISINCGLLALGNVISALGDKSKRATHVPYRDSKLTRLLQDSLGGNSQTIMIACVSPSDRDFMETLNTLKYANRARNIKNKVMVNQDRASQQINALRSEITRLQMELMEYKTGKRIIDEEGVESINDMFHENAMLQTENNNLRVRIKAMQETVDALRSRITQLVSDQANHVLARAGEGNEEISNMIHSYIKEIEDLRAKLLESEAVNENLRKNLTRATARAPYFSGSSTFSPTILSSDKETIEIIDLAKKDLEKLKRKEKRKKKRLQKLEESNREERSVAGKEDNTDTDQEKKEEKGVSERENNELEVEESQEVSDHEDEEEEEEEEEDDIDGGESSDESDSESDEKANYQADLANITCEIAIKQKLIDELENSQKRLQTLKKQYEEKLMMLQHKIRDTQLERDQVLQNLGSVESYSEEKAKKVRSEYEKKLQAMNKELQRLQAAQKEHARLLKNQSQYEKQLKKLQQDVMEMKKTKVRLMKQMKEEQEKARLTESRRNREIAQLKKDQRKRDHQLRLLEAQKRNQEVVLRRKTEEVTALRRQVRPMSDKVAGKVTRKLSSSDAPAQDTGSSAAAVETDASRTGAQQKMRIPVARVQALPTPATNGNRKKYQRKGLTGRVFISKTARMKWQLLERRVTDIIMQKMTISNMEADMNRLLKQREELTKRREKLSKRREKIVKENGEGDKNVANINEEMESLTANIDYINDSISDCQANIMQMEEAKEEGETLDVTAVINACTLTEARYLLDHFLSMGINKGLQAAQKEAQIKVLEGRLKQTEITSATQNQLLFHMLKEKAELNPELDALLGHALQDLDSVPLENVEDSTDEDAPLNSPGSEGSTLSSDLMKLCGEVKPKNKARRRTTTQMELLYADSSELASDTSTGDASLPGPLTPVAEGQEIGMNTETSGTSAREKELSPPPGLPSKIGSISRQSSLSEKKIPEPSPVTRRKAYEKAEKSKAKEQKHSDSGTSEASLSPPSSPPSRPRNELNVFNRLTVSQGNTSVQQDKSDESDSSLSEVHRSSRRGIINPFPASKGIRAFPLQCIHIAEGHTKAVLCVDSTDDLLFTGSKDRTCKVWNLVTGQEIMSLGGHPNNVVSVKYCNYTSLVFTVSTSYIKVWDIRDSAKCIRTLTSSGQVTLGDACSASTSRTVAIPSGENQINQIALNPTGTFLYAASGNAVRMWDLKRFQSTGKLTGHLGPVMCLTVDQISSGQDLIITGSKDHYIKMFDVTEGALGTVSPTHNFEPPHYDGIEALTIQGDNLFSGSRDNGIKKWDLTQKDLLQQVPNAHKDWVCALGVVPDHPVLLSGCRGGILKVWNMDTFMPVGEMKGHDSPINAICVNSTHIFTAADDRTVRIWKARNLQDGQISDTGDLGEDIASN
UniProt Q96A72, sequence (Q96A72 whole entry, looked up): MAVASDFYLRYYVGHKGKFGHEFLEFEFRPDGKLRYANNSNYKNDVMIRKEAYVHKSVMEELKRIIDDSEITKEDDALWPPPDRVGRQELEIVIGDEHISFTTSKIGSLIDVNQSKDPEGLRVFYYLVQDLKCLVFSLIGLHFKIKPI

log2 fold change, inactive:
LUC7L2 (UniProt Q9Y383) 0.002, ILF3 isoform 7 (UniProt Q12906) 0.32, MAGOHB (UniProt Q96A72) 0.002, KDM5D isoform 3 (UniProt Q9BY66) 0, LIMD1 (UniProt Q9UGP4) -0.06, MED1 (UniProt Q15648) 0.063, MCL1 (UniProt Q07820) -0.112, LIMA1 isoform 4 (UniProt Q9UHB6) -0.073, LMBRD1 (UniProt Q9NUN5) -0.003, KIF13A (UniProt Q9H1H9) -0.005, MARCKSL1 (UniProt P49006) -0.035, LARP4 isoform 4 (UniProt Q71RC2) 0.009, KIF21A isoform 4 (UniProt Q7Z4S6) 0.213, LEMD3 (UniProt Q9Y2U8) -0.077, MAP3K7 (UniProt O43318) 0.091, MAPKAPK3 (UniProt Q16644) -0.141, MAPK14 isoform 2 (UniProt Q16539) -0.004, ITIH4 (UniProt Q14624) -0.005, MAGEA9 (UniProt P43362) -0.079, IMMT isoform 4 (UniProt Q16891) -0.031, MEPCE (UniProt Q7L2J0) -0.019, LSS (UniProt P48449) -0.001
